This is a sample that favours compounds with a hit; in the whole collection about 2.9% have one here.
GRK2 inh = human GRK2 inhibition via aptamer displacement; hit rate 0.59% among 330,000; P25098; inhibition of aptamer binding, % at 10 µM; bead flow cytometry, FAM-aptamer displacement from GRK2; AID 488847;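 active = inhibition of aptamer binding above 40%, roughly 3 SD of noise, on plates passing a quality check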;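 also: median bead fluorescence of bound FAM aptamer so fluorescent compounds give negative values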
Target sequence (P25098 whole entry, looked up): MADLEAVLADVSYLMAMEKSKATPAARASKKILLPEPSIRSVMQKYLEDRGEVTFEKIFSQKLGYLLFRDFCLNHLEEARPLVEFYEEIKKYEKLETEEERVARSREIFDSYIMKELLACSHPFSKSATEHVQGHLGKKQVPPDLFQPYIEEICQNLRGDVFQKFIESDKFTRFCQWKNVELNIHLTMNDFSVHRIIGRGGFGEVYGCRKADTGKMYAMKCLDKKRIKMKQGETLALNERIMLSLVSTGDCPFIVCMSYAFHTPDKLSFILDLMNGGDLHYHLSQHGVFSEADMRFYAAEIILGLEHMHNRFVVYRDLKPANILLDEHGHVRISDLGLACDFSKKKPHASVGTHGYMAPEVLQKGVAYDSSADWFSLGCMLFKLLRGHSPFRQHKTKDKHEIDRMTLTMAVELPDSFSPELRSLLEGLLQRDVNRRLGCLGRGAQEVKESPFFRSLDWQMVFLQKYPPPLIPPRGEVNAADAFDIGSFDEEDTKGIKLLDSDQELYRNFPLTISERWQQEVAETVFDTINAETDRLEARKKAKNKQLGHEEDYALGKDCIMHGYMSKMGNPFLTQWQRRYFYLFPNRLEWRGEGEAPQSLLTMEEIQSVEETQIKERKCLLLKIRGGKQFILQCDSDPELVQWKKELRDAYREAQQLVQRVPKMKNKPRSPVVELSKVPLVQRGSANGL
MEKK2mut PB1 HTS = signal of MEK5 binding to mutant human MEKK2 PB1 domain; percent response, % at 10 µM; bead flow cytometry, Alexa488-MEK5 binding to MEKK2 mutant; hit rate 0.35% among 290,000; in the data active = percent response above about 24%, passing the limit was not always enough
MEKK2 WT-MEK5 = raises or lowers MEK5 binding to wildtype human MEKK2 PB1 domain | binding response (% of control), % at 10 µM | hit rate 1.1% among 290,000 | bead flow cytometry, Alexa488-MEK5 binding to MEKK2 WT; actives lie on both sides; in the data active = binding response below about 67% or above about 130%
B2AR ag = human beta-2 adrenergic receptor agonism by FAP; P07550; Am2.2-beta2AR cells, FAP receptor internalization, flow cytometry; response, % (no concentration beside the values); hit rate 0.43% among 340,000;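 active = response above a set limit, near 3 SD of response in nonfluorescent compounds, cut at about 42% in these data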
MEKK3 PB1 HTS = MEKK3-MEK5 PB1 interaction, increase or decrease | binding response (% of control), % at 10 µM | hit rate 1.4% among 290,000 | bead-based flow cytometry, Alexa488-MEK5 binding to MEKK3; actives lie on both sides; 0 = blocked by unlabeled MEK5, 100 = vehicle;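 active = binding response more than 3 SD above or below the average of its plate-row segment, actives on both sides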;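 also: Alexa488 bead fluorescence after subtracting the streptavidin-only scavenger bead signal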
GRK2 CP1 = confirmation of human GRK2 inhibitors displacing RNA aptamer. shares compounds with GRK2 inh. bead-bound GRK2, FAM-aptamer displacement, flow cytometry. aptamer displacement, % at 10 µM. hit rate 4% among 2,000. AID 504451;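 active = aptamer displacement above 40%, near three times the noise of non-fluorescent compounds, on plates passing quality checks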;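 also: negative values mostly reflect intrinsic compound fluorescence rather than true enhancement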
Aptamer quench SP = counter-screen for GRK2 aptamer inhibitors: fluorescent aptamer quenchers. fluorescence response (% of DMSO), % at 10 µM. shares compounds with GRK2 inh. AID 504580. 2,000 tested, under 10 active. Carboxyfluorescein RNA aptamer on beads, flow cytometry quenching; hits give low values;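 active = compounds that quench the bead-bound fluorescent RNA probe, cutting fluorescence to under half of the solvent control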;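 also: counterscreen run without GRK2 so only probe quenching by compound is measured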
GRK2 confirm 2 = human GRK2 inhibition confirmation, cherry pick 2; 360 tested, under 10 active; bead-bound GRK2, FAM-aptamer displacement, flow cytometry; inhibition of aptamer binding, % at 10 µM; shares compounds with GRK2 inh; AID 504782;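 active = inhibition of aptamer binding above 40%, about triple the noise seen with nonglowing compounds, on plates passing quality control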;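 also: negative values mostly come from compounds that fluoresce themselves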
FAM quench SP = counter-screen for GRK2 binding hits: quenchers of fluorescent RNA aptamer | carboxyfluorescein RNA aptamer beads, flow cytometry quenching; hits give low values | fluorescence response vs DMSO, % at 10 µM | 360 tested, under 10 active | shares compounds with GRK2 inh | AID 588494;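 active = response vs DMSO under 50%, meaning signal dropped by over half, treated as fluorescence quencher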;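 also: labelled aptamer on streptavidin beads without GRK2 as a quench counter-screen; 100% = bead fluorescence of DMSO wells and lower means quenching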
* marks the source's active call; other numbers are inactive results; / = no result given.

SMILES | GRK2 inh | MEKK2mut PB1 HTS | MEKK2 WT-MEK5 | B2AR ag | MEKK3 PB1 HTS | GRK2 CP1 | Aptamer quench SP | others
CC1(C)Cc2c(sc3ncnc(NNC(=S)NCc4ccccc4)c23)CO1 | 91* | 0 | 108 | -7 | 132* | 1 | 87
CCC1CC(C(=O)Nc2ccccc2)C(=O)O1 (configuration not stated) | 69* | / | / | 4 | / | 0 | 101
NC(=O)c1[nH]cnc1N | 7 | 7 | 104 | -1 | 101 | / | /
O=C(CSc1nc2ccccc2[nH]1)Nc1nc(-c2cccc(Br)c2)cs1 | 75* | 12 | 93 | 12 | 102 | / | / | GRK2 confirm 2=-10;FAM quench SP=100
COc1cc2sc3cc(NCC[C@@H]4CCCN4C)ccc3c(=O)c2cc1OC | 77* | / | / | 22 | / | / | / | GRK2 confirm 2=-23;FAM quench SP=97
CS(=O)(=O)c1ccc(NCCc2ccccn2)c([N+](=O)[O-])c1 | 60* | 0 | 100 | -4 | 103 | -2 | 97
Cc1ccc(NC(=O)CN(C)S(=O)(=O)c2cccs2)c(Br)c1 | 0 | 1 | 96 | -1 | 102 | / | /
O=C(c1cccc(F)c1)N1CCN(c2cccc(C(F)(F)F)c2)CC1 | 60* | 1 | 101 | -1 | 99 | 1 | 94
Cc1ccc(S(=O)(=O)NCC(=O)OCC(=O)c2c(N)n(C)c(=O)n(C)c2=O)cc1 | 7 | 11 | 92 | 5 | 99 | / | /
C[C@@]12C(=O)Nc3cc(F)c(F)cc3C(=O)N1[C@H]1c3cc(Cl)ccc3OC[C@@H]1[C@@H]2c1ccccc1 | 1 | / | / | 21 | / | / | /
O=C(O)c1c2c(nc3ccc(S(=O)(=O)N4CCC(C(=O)N5CCCCC5)CC4)cc13)CCCC2 | 84* | 6 | 106 | -3 | 104 | -1 | 98
CCC(NC(=O)c1cc(COc2cc(C)c(Cl)c(C)c2)on1)c1ccncc1 (configuration not stated) | 3 | 5 | 100 | -2 | 105 | / | /
O=C(c1nnsc1S(=O)(=O)c1ccc(Cl)cc1)N1CCOCC1 | / | -1 | 93 | 24 | 103 | / | /
O=c1cc(-c2ccccc2Cl)oc2cc(O)cc(O)c12 | 9 | 5 | 95 | -11 | 95 | / | /
CCOc1ccc(OCC)c(S(=O)(=O)NCc2ccccc2)c1 | 42* | 8 | 110 | -4 | 104 | 1 | 93
CC(C)CCNC(=O)c1ccc(-n2cnc3cccnc32)cc1 | 45* | 4 | 105 | -1 | 105 | -1 | 98
Cc1cc(N2CCOCC2)ccc1/C=C1\NC(=O)N(CC(=O)Nc2ccccc2C)C1=O | 0 | / | / | -4 | / | 2 | 100
O=C(COC(=O)/C=C/c1cccc(F)c1)Nc1ncccn1 | 45* | -1 | 99 | -1 | 102 | 31 | 100
NCCNc1ccc([N+](=O)[O-])c(Sc2nc3ccccc3[nH]2)c1 | 0 | 6 | 115 | -1 | 116 | / | /
Cc1c(NC(=O)c2ccc(C(=O)Nc3c(C)n(C)n(-c4ccccc4)c3=O)cc2)c(=O)n(-c2ccccc2)n1C | 0 | 4 | 111 | 9 | 110 | / | /
c1ccc(C2Nc3ccccc3Oc3ccccc32)cc1 (configuration not stated) | 52* | -1 | 107 | 0 | 107 | -18 | 96
O=C(c1cccs1)N1CCN(Cc2nc3ccccc3c(=O)[nH]2)CC1 | 5 | 5 | 114 | 3 | 112 | / | / | GRK2 confirm 2=-9;FAM quench SP=98
O=C(NCc1ccccc1)c1ccc(S(=O)(=O)NCc2ccco2)cc1 | 1 | 0 | 103 | -3 | 103 | / | /
O=C(Cn1ccc(NC(=O)OCc2ccccc2)nc1=O)NCc1ccc2c(c1)OCO2 | 0 | / | / | -18 | / | / | /
Cc1nc(N2CCN(C(=O)c3ccco3)CC2)c2c3c(sc2n1)CCCC3 | 19 | 1 | 91 | -5 | 70 | -2 | 96
SMILES | GRK2 inh | MEKK2mut PB1 HTS | MEKK2 WT-MEK5 | B2AR ag | MEKK3 PB1 HTS | GRK2 CP1 | Aptamer quench SP | others
O=C1NC(=O)c2cc(NC(=O)C3CCCCC3)ccc21 | 100* | -7 | 85 | 2 | 79 | -9 | 99
O=C(COC(=O)C1CCC1)NCCc1ccc(Cl)cc1Cl | 4 | -12 | 88 | -1 | 85 | / | /
Cn1cccc1/C=C1\SC(=S)N(NC(=O)c2ccccc2O)C1=O | 0 | 3 | 99 | 25 | 101 | / | /
COc1ccc(-c2cn[nH]c2N)cc1 | 63* | -4 | 95 | -1 | 87 | 2 | 82
O=C(NCc1ccccc1)c1onc(CS(=O)(=O)c2ccc(Cl)cc2)c1C(=O)NCc1ccccc1 | 0 | / | / | 0 | / | / | /
O=C1Nc2cc(C(F)(F)F)ccc2N2CCCCC12 (configuration not stated) | 52* | 6 | 106 | 0 | 107 | / | / | GRK2 confirm 2=27;FAM quench SP=94
C=CCOc1ccc2ccccc2c1CNn1c(C)n[nH]c1=S | 78* | 1 | 102 | 1 | 101 | -15 | 99
CC(C)c1nc(CNC(=O)C2CCC(=O)N(CCc3ccc(Cl)cc3)C2)no1 (configuration not stated) | 2 | 0 | 100 | -5 | 102 | / | /
Cc1ccc(N=C2NC(=O)S/C2=C\c2ccco2)cc1 | 0 | 1 | 100 | 3 | 100 | / | /
CC(=O)c1ccc(Oc2ccc(C(C)=O)cc2)cc1 | 1 | 2 | 104 | -10 | 104 | / | /
CCOc1ccc(C(=O)NCc2ccncc2)cc1 | 9 | 1 | 106 | -2 | 100 | / | /
Cc1cnc(NC(=O)Cc2c[nH]c3ccccc23)s1 | 51* | 4 | 102 | 25 | 103 | -1 | 99
CCN(CC)C(=O)COc1ccc2oc(-c3ccco3)cc(=O)c2c1 | 62* | 6 | 103 | -13 | 107 | 15 | 96
Cc1ccc(-c2onc3ccc(C=O)cc23)cc1 | 45* | 0 | 93 | 8 | 96 | 0 | 99
CC(=O)Nc1ccc(S(=O)(=O)NCCC(=O)N2CCC(Cc3ccccc3)CC2)cc1 | 0 | / | / | -3 | / | / | /
N/C(=N\OC(=O)c1cc(Cl)ccc1Cl)c1ccccn1 | 100* | 3 | 104 | -8 | 105 | -2 | 102
COC(=O)C1=C(C)Nc2nnnn2C1c1cc(OC)ccc1OC (configuration not stated) | 1 | -1 | 98 | 2 | 99 | / | /

Source: PubChem
